Reference: ChEMBL document CHEMBL1157539, “Thousands of chemical starting points for antimalarial lead identification” (Nature, 2010)

tested on: Plasmodium falciparum; assay: GSK_TCMDC: Inhibition of Plasmodium falciparum Dd2 in whole red blood cells, using parasite LDH activity as an index of growth. Test compounds present at 2uM; format: functional

| Compound | Inhibition [%] |
| --- | --- |
| O=C(O)C(F)(F)F.c1cc(CNCCc2ccncc2)cc(-c2ccc(-c3nc4ccccc4[nH]3)s2)c1 | 97 |
| COc1ccc(CN2CCCC(Nc3ccc(F)c(F)c3)C2)c(O)c1 (configuration not stated) | 83 |
| Br.CCOC(=O)c1cc(Cl)ccc1OCCCON1C(=N)N=C(N)NC1(C)C | 95 |

tested on: HepG2; assay: GSK_TCMDC: Percent inhibition of human HepG2 cell line. Test compounds present at 10uM.; format: functional

| Compound | Inhibition [%] |
| --- | --- |
| Cc1cc(N[C@@H](Cc2ccccc2)C(=O)NCCCOC(C)C)nc(NCC2CCCCC2)n1.O=C(O)C(F)(F)F | 17 |
| CC(C)c1cccc(C(C)C)c1NC(=O)NNC(=O)c1ccc(CCN2CCC(c3nc(COCC(F)(F)F)c(-c4ccc(F)cc4)o3)CC2)cc1 | 61 |
| O=C(NCCCCN1CCC(c2ccc([N+](=O)[O-])cc2)CC1)c1ccc(NC(=O)c2ccc(Cl)cc2)cc1 | 15 |
| Oc1ccc(Cl)cc1-c1cc(C(F)(F)F)nc(-c2ccccc2)n1 | 20 |
| N#Cc1ccc(N(CCNS(=O)(=O)c2cc(Br)c(Cl)s2)Cc2ccccc2C(F)(F)F)cc1C(F)(F)F | 3 |
| O=[N+]([O-])c1ccc(N/C(=N\c2ccccc2Br)NCCOc2ccccc2)c(O)c1 | 6 |
| O=C(Cc1c[nH]cn1)Nc1cccc(-c2cccc(-c3nc4cc(F)ccc4[nH]3)c2)c1 | 21 |
| Cc1ccccc1CNc1noc(-c2sccc2Br)n1 | 0 |
| COc1ccc(-c2nc3cc4ccccc4nc3[nH]2)c(OCC(O)CNC(C)C)c1.Cl (configuration not stated) | 19 |
| COc1cc2c(cc1OC)CN(c1cc(N)c3cc(OC)c(OC)cc3n1)CC2.CS(=O)(=O)O | 23 |
| CCCCn1c(Sc2ccc(C#N)c([N+](=O)[O-])c2)nnc1-c1cccc(Cl)c1 | 30 |
| O=C(Nc1cc(C(F)(F)F)ccc1Cl)c1ccc(Cn2cc(Br)cn2)cc1 | 24 |
| Cc1cc(N[C@@H](Cc2ccccc2)C(=O)NCCOc2ccccc2)nc(NCCc2ccc(F)cc2)n1.O=C(O)C(F)(F)F | 5 |
| CCOC(=O)c1ccc(Nc2cc(Nc3ccc(C(=O)OCC)cc3)nc(C)n2)cc1 | 4 |
| Cc1nc(N)nc(N)c1OCCCCOc1ccccc1.Cl.O | 62 |
| Cc1cc(N[C@@H](Cc2ccccc2)C(=O)NCCc2ccccc2)nc(NCCc2cccs2)n1.O=C(O)C(F)(F)F | 12 |
| Cc1cc(N[C@@H](Cc2ccccc2)C(=O)Nc2ccccc2)nc(NCCc2ccccc2)n1.O=C(O)C(F)(F)F | 8 |

| Compound | Inhibition [%] |
| --- | --- |
| CCOC(=O)c1c(CCc2ccc(C(F)(F)F)cc2)nc2c(c1-c1ccc(C(=O)N[C@@H](C)c3ccncc3)cc1)C(=O)N1CCC[C@@H]21 | 0 |
| Br.C=CCc1cc(Br)ccc1OCCCON1C(N)=NC(N)=NC1(C)C | 61 |
| CC(=O)Nc1ccc(OCCCN(Cc2ccccc2OC(F)(F)F)c2ccc(C(F)(F)F)c(C#N)c2)c(Cl)c1 | 5 |
| COc1cc(C(=O)Nc2cccc(-c3nc4ccccc4[nH]3)c2)ccc1OC(C)=O | 16 |
| CCN1CCc2nc3ccccc3c(C(=O)Nc3ccc(C#N)cc3)c2C1 | 24 |
| COc1ccc(COc2c(OC)cc(Cc3cnc(N)nc3N)cc2OC)cc1 | 5 |
| O=C(Nc1ccc(Cl)cc1)Nc1ccc(-c2cccc(-c3nc4cc(F)ccc4[nH]3)c2)cc1 | 74 |
| O=C(O)C(F)(F)F.c1cncc(CCNCc2cccc(-c3ccc(-c4nc5ccccc5[nH]4)s3)c2)c1 | 8 |
| NC1CCN(c2nc(NCCCc3ccc(O)cc3)nc(NCc3ccccc3-c3ccccc3)n2)CC1.O=C(O)C(F)(F)F | 11 |
| COc1ccc(-c2cccc(NC(=O)c3cccc(C#N)c3)c2)cc1CN1CCCC1.O=C(O)C(F)(F)F | 28 |
| Cc1cccc(C(=O)Nc2ccnc(N3CCCN(Cc4cccc(O)c4)CC3)c2)c1.O=C(O)C(F)(F)F | 0 |
| Nc1c(Cl)cc(C(O)CNCCCCCOCCc2ccccc2)cc1C(F)(F)F (configuration not stated) | 3 |
| CN1CCN(c2cc(NC(=O)Nc3cccc(Cl)c3Cl)ccc2Cl)CC1.Cl | 2 |
| Clc1ccc(-c2cc(-c3csc(NCCN4CCOCC4)n3)on2)c(Cl)c1 | 39 |
| N#Cc1ccccc1Sc1ccccc1C(=O)Nc1ccc2ccccc2n1 | 0 |
| Cl.ON=C1CCc2cc(-c3[nH]c(-c4cccc(OCCNCc5ccc(F)cc5)c4)nc3-c3ccncc3)ccc21 | 76 |
| O=S(=O)(c1cccc(C(F)(F)F)c1)N1CCC(CO)(Cc2cccc(C(F)(F)F)c2)CC1 | 3 |
